We go through 93 compounds from PubChem BioAssay AID504850 (National Center for Advancing Translational Sciences (NCATS), 2011).

Screen size: about 2,300 compounds; about 1,200 (52%) were called active. Inconclusive results (about 34%) are left out. Calls come from the whole dose curve; as a rule, active = well fitted inhibition curve with a large enough effect; inconclusive = small, poorly fitted or top-dose-only effect, or effect the other way; inactive = no such curve, though single readings can be large or run the other way. The set was probably picked from earlier hits. The list shows a part of the results. Square brackets hold non-standard residues; d marks the D form. Peptide text beside a SMILES is read from it. * marks the point of attachment. ξ: configuration not given here. ξF = NC(Cc1ccccc1)C(=O)O; Cbz = O=C(OCc1ccccc1)*
Potency is the fitted concentration of half-maximal effect.

This experiment in a line: Confirmation screen for delayed death inhibitors of the malarial parasite plastid, 48 hour incubation. Note: nearly all actives have a fitted effect of over 65% in size. The settings on record: P. falciparum-infected erythrocytes, luciferase growth; series mostly up to 28.7 µM. The essentials:
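Erythrocytes infected with luciferase-expressing P. falciparum (2% hematocrit, 0.1% parasitemia) incubated with compounds 48 hours at 37 C, 5% CO2, in RPMI/Albumax. Growth inhibition scored as reduced luminescence after detection reagent.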
As for `CNC(=S)N(CCc1c(C)[nH]c2ccc(Cl)cc12)Cc1cccnc1`, the Potency was 14.1 µM (active).

Turning to `O=C(c1ccsc1)N1CCCC(N2CCN(c3cccc(C(F)(F)F)c3)CC2)C1` (stereo not drawn), the Potency was 14.1 µM (active).

On to `CN(C)S(=O)(=O)N1CCN(c2ccnc3cc(Cl)ccc23)CC1`, for which the Potency is 12.6 µM (active).

For `O=C(Nc1ccc(O)cc1)C1CC=CCC1` (stereo not drawn), the Potency was 7.94 µM (active).

Turning to `COc1cc(/C=C/C(=O)c2ccc(O)cc2)ccc1OCC#N`, the Potency was 12.6 µM (active).

Regarding `Cc1cccc(C)c1N1CCN(C(=O)c2ccc3c(c2)OCO3)CC1`, the Potency is 15.8 µM (active).

Regarding `N=c1c2c(n(Cc3ccc(Cl)c(Cl)c3)c3c1CCC3)CCCC2`, the Potency is 0.355 µM (active).

As for `CSC1=NC(C)(C)C=C(/C=C/c2ccc(Cl)cc2)N1`, the Potency was 10 µM (active).

For `O=c1[nH]c(NCc2ccccc2)nc2c1CCC2`, the Potency result is “inactive”.

Regarding `O=C(CSc1nc2c(sc3ccccc32)c(=O)n1-c1ccccc1)NCc1ccco1`, the Potency was 11.2 µM (active).

For the compound `CN(c1ccccc1)S(=O)(=O)c1ccc(NC(=O)c2nc(S(C)(=O)=O)ncc2Cl)cc1`, the Potency result was “inactive”.

For the compound `CCOC(=O)C1=C(C)N=c2s/c(=C\c3ccc(OCC(=O)O)cc3)c(=O)n2C1c1ccc(OC(C)C)cc1` (stereo not drawn), the Potency is 5.01 µM (active).

Turning to `CC(Sc1nc2cc(Cl)ccc2s1)C(=O)Nc1cccc(S(=O)(=O)N2CCOCC2)c1` (stereo not drawn), the Potency was 12.6 µM (active).

For `O=C(NCc1ccccc1)c1c[nH]c2ccccc2c1=O`, the Potency is 14.1 µM (active).

On to `CCCC(=O)N1CCN(c2ccc(NC(=O)c3ccc([N+](=O)[O-])o3)cc2Cl)CC1`, for which the Potency was 11.2 µM (active).

Take `COCCNC(=O)/C(C#N)=C/C=C/c1ccccc1[N+](=O)[O-]`: the Potency was 11.2 µM (active).

In the case of `OC(c1cc(C(F)(F)F)nc2c(C(F)(F)F)cccc12)C1CCCCN1` (stereo not drawn), the Potency is 0.0447 µM (active).

Consider `Cc1ccc(CN2CCCCC2C(=O)Nc2ccc(Oc3cccnc3)cc2)o1` (stereo not drawn), for which the Potency was 11.2 µM (active).

As to `O=C(O)CCc1ccc(-c2ccccc2)n1-c1ccc(C(=O)O)cc1`, the Potency entry was “inactive”.

Consider `COc1ccc(CCNC(=O)c2cc3c(=O)n4cccc(C)c4nc3n(Cc3ccco3)c2=N)cc1OC`, for which the Potency was 12.6 µM (active).

Turning to `CC(=O)NCCC(=O)Nc1cc(S(=O)(=O)N2CCOCC2)ccc1Oc1ccccc1`, the Potency was 11.2 µM (active).

As for `CCCCNC(=O)c1onc(CSc2cc(C)ccc2C)c1C(=O)O`, the Potency result was “inactive”.

For the compound `Cc1cccc(N2CCN(C(=O)C3CCN(c4ncnc5c4nc4n5CCCCC4)CC3)CC2)c1C`, the Potency was 14.1 µM (active).

`N#Cc1cc(C(=O)c2cc(Cl)ccc2O)cn(-c2ccccc2)c1=O`: the Potency is 14.1 µM (active).

Take `CC(C)NC(=O)NC(=O)COC(=O)c1ccccc1Oc1ccccc1`: the Potency result is “inactive”.

Take `O=[N+]([O-])c1ccc(N2CCN(c3ccccc3)CC2)nc1`: the Potency result is “inactive”.

As for `COc1cc(/C=C2/CCC/C(=C\c3cc(O)c(OC)c(Cl)c3)C2=O)cc(Cl)c1O`, the Potency is 11.2 µM (active).

In the case of `CCOC(=O)CNC(=O)C(Cc1ccccc1)NC(=O)OCc1ccccc1` (stereo not drawn) (Cbz-[ξF]-Gly-OEt), the Potency result is “inactive”.

Turning to `CCCOc1ccccc1/C=C1\SC(N2CCCCC2)=NC1=O`, the Potency is 11.2 µM (active).

For `COc1ccc(/C=C2\CN(Cc3ccccc3)C/C(=C\c3ccc(OC)c(O)c3)C2=O)cc1O`, the Potency is 0.891 µM (active).

Regarding `CCc1ccc(Nc2n[n+](-c3ccccc3)c(-c3cccc(Cl)c3Cl)s2)cc1`, the Potency is 3.16 µM (active).

As for `N=c1c2c(n(Cc3ccc(Cl)cc3)c3c1CCC3)CCC2`, the Potency is 0.562 µM (active).

For the compound `Cc1cc2[nH]c(=O)c(=O)[nH]c2cc1S(=O)(=O)NC1CCCCC1C` (stereo not drawn), the Potency entry was “inactive”.

Regarding `CN1CCN(C(=O)CCN2C(=O)/C(=C\c3ccc(Cl)cc3)SC2=S)CC1`, the Potency entry was “inactive”.

For `CC(=O)N1CCCN(C(=O)c2cc(COc3c(F)cccc3F)on2)CC1`, the Potency entry is “inactive”.

On to `CCCC(=O)N1CCN(c2ccc(NC(=O)c3ccc([N+](=O)[O-])o3)cc2)CC1`, for which the Potency is 7.08 µM (active).

In the case of `CCc1noc(C)c1C(=O)NC1CC(C)(C)Cc2c1cnn2-c1ccccc1` (stereo not drawn), the Potency was 15.8 µM (active).

On to `CCC(C)[C@H](NC(=O)[C@H](Cc1ccccc1)n1c(=O)[nH]c2ccccc2c1=O)C(=O)NCC1CCC(C(=O)O)CC1` (stereo partly drawn), for which the Potency was 12.6 µM (active).

With `CCN(CC)CCNC(=O)C1c2cc(OC)c(OC)cc2C(=O)N2CCc3ccccc3C12` (stereo not drawn), the Potency was 7.08 µM (active).

In the case of `O=C(COC(=O)c1ccc(O)cc1O)Nc1ccc2ccccc2c1`, the Potency result is “inactive”.

Regarding `O=C(NC1CCCCC1)N1CCN(c2ccc([N+](=O)[O-])cc2)CC1`, the Potency was 11.2 µM (active).

For `Cc1oc(=O)c(NC(=O)c2ccc(Cl)cc2)cc1C(=O)c1ccccc1`, the Potency entry was “inactive”.

Take `CCOC(=O)C1CCN(c2cc3c(cc2NC(=O)c2ccccc2Cl)n(C)c(=O)n3C)CC1`: the Potency was 11.2 µM (active).

Take `C[C@H](NC(=O)c1nc[nH]c1C(=O)N[C@H](C)c1ccccc1)C(=O)OCc1ccccc1`: the Potency result is “inactive”.

In the case of `COc1ccc(NC(=O)c2ccc(CN3CCN(c4ccccc4)CC3)cc2)cc1OC`, the Potency is 10 µM (active).

Take `CC(C)(C)c1nc(SCC(=O)Nc2nc3c(s2)CCCC3)c2ccccc2n1`: the Potency is 4.47 µM (active).

Turning to `O=C(Cc1cccs1)NCCc1ccc(Cl)cc1`, the Potency was 4.47 µM (active).

Turning to `Cc1cc(C(C)(C)C)cc(C)c1CCNC(=O)c1c(C)noc1C`, the Potency was 12.6 µM (active).

With `COc1cccc(/C=C2\SC(N3CCCC(C)C3)=NC2=O)c1OC` (stereo not drawn), the Potency is 12.6 µM (active).

As to `N#C/C(=C\c1ccccn1)c1ccccn1`, the Potency is 11.2 µM (active).

As to `O=C(Oc1nsnc1N1CCCCC1)N1CCOCC1`, the Potency was 12.6 µM (active).

With `O=C(NC1CCCC1)C1CC(=O)N(CCc2ccccc2)C1` (stereo not drawn), the Potency result is “inactive”.

As to `CC(C)NC(=S)N/N=C/c1sc(N2CCCCC2)nc1-c1cccs1`, the Potency is 6.31 µM (active).

For `CCN(CC)CCC[C@H](C)Nc1ccnc2cc(Cl)ccc12`, the Potency is 0.501 µM (active).

As to `CCCN1CCN(C(=O)C2CCN(S(=O)(=O)c3ccc4c(c3)NC(=O)C(C)S4)CC2)CC1` (stereo not drawn), the Potency is 12.6 µM (active).

As to `Cc1ccc(N/N=C/c2ccncc2)cc1`, the Potency entry is “inactive”.

For `Cc1ccc(Cl)cc1N1CCN(Cc2nc3c(c(=O)[nH]c(=O)n3C)n2CCc2ccccc2)CC1`, the Potency is 7.08 µM (active).

Consider `COc1ccc(Cl)cc1NC(=O)C1Cc2cc(S(=O)(=O)N3CCCC3)ccc2N1C(C)=O` (stereo not drawn), for which the Potency is 11.2 µM (active).

For `Cc1c(C)n2c(SCC(=O)Nc3ccc4c(c3)OCCO4)nnc2[nH]c1=O`, the Potency is 4.47 µM (active).

Turning to `Nc1nonc1-n1nnc(C(=O)N/N=C/c2cccc(Cl)c2)c1-c1ccc2c(c1)OCO2`, the Potency is 0.126 µM (active).

For `Fc1ccc(CSc2nncn2NCc2ccc3c(c2)OCO3)cc1`, the Potency result was “inactive”.

With `Oc1ccc(-c2n[nH]c(=S)n2-c2ccc3c(c2)OCCO3)c(O)c1`, the Potency is 0.708 µM (active).

Take `O=C(/C=C/Sc1ncn[nH]1)c1ccc(Cl)cc1`: the Potency is 12.6 µM (active).

For `Cc1ccc(Nc2cc(C)c3ccc(O)cc3n2)cc1C`, the Potency is 0.224 µM (active).

In the case of `COc1cc(/C=C/C(=O)OCC(=O)Nc2c(C)n(C)n(-c3ccccc3)c2=O)cc(OC)c1OC`, the Potency result is “inactive”.

On to `Cc1nn(C(C)C(=O)Nc2ccccc2Cl)c(=O)c2nn(-c3ccccc3)c(C)c12` (stereo not drawn), for which the Potency was 14.1 µM (active).

Consider `Cc1ccc(-n2c(-c3ccc(Cl)cc3)c[n+]3c2CCC3)cc1`, for which the Potency was 0.355 µM (active).

For the compound `O=C(c1ccc(CS(=O)c2ccccc2Cl)o1)N1CCN(c2ccccn2)CC1` (stereo not drawn), the Potency was 11.2 µM (active).

Regarding `CC(C)(C)NC(=O)[C@H]1CN(Cc2cccnc2)CCN1C[C@@H](O)C[C@@H](Cc1ccccc1)C(=O)N[C@H]1c2ccccc2C[C@H]1O`, the Potency is 7.94 µM (active).

With `Cc1nc(-c2ccccn2)sc1C(=O)Nc1ccc(Cl)c(Cl)c1`, the Potency entry is “inactive”.

Take `CC(C)c1ccc(NC(=O)c2cc(S(=O)(=O)N3CCCC3)c[nH]2)cc1`: the Potency was 12.6 µM (active).

Regarding `COc1ccc(C(=O)/C=C/c2cccnc2)c(OC)c1`, the Potency is 7.94 µM (active).

Regarding `Cc1cc(C)c(C(=O)/C=C/c2cccc3ccccc23)c(=O)[nH]1`, the Potency was 8.91 µM (active).

In the case of `COc1cc(Cn2nnc3ccccc32)ccc1O`, the Potency is 12.6 µM (active).

For `COc1cc(-c2ccc(NC(=O)NC3CC3)c(OC)c2)ccc1NC(=O)NC1CC1`, the Potency was 12.6 µM (active).

Take `COc1ccc(C(=O)CSc2nnc(C3CCCCC3)n2N)c(OC)c1`: the Potency is 8.91 µM (active).

On to `CCn1c(=O)n(CC)c2cc(N3CCCC3)c(NC(=O)c3ccc(C)cc3)cc21`, for which the Potency was 11.2 µM (active).

For `O=C(NC(Cc1c[nH]c2ccccc12)C(=O)Nc1ccc(F)cc1)c1cccs1` (stereo not drawn), the Potency is 7.08 µM (active).

As for `CC(C)C[C@H](NC(=O)c1nc[nH]c1C(=O)N(C)Cc1ccccc1)C(=O)OC(C)(C)C`, the Potency was 11.2 µM (active).

For the compound `N=C(N)c1ccc(OCCCCCOc2ccc(C(=N)N)cc2)cc1`, the Potency is 1 µM (active).

For `O=C(C[C@H]1C(=O)N(Cc2ccccc2)C[C@@H]1Cc1ccccc1)Nc1ccccc1`, the Potency is 11.2 µM (active).

Turning to `Cc1c(O)ccc2c(CN(C)Cc3ccccc3)cc(=O)oc12`, the Potency is 14.1 µM (active).

In the case of `Cc1cc(=O)oc2c3c(cc(OCC(=O)Nc4cccnc4)c12)OC(C)(C)CC3`, the Potency is 3.98 µM (active).

`CCOc1ccc(-c2cc(C(=O)O)c3ccccc3n2)c(OCC)c1`: the Potency result was “inactive”.

`Cc1ccc(Cl)cc1N1CCN(c2cccc[n+]2C)CC1`: the Potency was 3.16 µM (active).

As for `Cc1nc([N+](=O)[O-])c(Br)n1CC(=O)c1ccc(F)cc1`, the Potency was 12.6 µM (active).

`Cc1ccc(-c2cc(C(=O)N/N=C/c3ccoc3)c3ccccc3n2)cc1`: the Potency was 12.6 µM (active).

For `O=C(NCc1ccccn1)Nc1cc(Cl)ccc1Cl`, the Potency is 5.01 µM (active).

For the compound `O=C(COc1ccccc1)Nc1nnc(-c2ccc(F)cc2)o1`, the Potency result was “inactive”.

Regarding `COc1ccc(NC(=O)CN(c2ccc(F)cc2)S(=O)(=O)c2ccccc2)c(OC)c1`, the Potency was 15.8 µM (active).

`O=C(c1cccc(Cl)c1)c1nn(-c2ccccc2)c(=O)cc1C(F)(F)F`: the Potency is 12.6 µM (active).

`COc1ccccc1N(Cc1ccccc1)S(=O)(=O)c1cccc(C(=O)Nc2cc(C)ccn2)c1`: the Potency was 11.2 µM (active).

As for `CCOC(=O)CSc1nnc(CNc2nc(-c3ccccc3)cs2)n1C`, the Potency is 8.91 µM (active).
